The values that follow come from PubChem BioAssay (NCI).

Each structure is given as a SMILES string. This is part of a sample that, as a whole, favours compounds with a hit. Of some 83,000 tested, about 20% had one in any assay.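 Note: values are percent growth. 100 is the growth of untreated cells, values between 100 and 0 indicate rising inhibition; between -100 and 0 indicates cell death.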 Values without a mark were called inactive. Activity calls are given as the source filed them.

The experiment deals with SK-MEL-5 melanoma. Kind of experiment: NCI-60 one-dose screen, 48 h (100 = growth as untreated, 0 = no growth, -100 = all killed). To be noted: 10 µM unless noted. Here is the method:
Growth inhibition of the SK-MEL-5 human tumor cell line is measured as a screen for anti-cancer activity. Cells are grown in 96 well plates and exposed to the test compound for 48 hours. Compounds are tested at a single concentration, which is 10^-5 M for most compounds. The reported endpoint is percent growth (GI% or GIPRCNT), where numbers from 0 - 100% represent growth inhibition, and numbers from -100% - 0 represent cell death. For example, a value of 40 represents 60% growth inhibition. A value of 0 means no net growth occurred over the course of the experiment. A value of -40 indicates 40% of cells at the beginning of the experiment died by the end of the experiment. A value of -100 means all cells are dead at the end of the experiment.
NCI-60 Human Tumor Cell Lines Screen was performed using the standard one-dose NCI protocol, which is described in more detail at https://dtp.cancer.gov/discovery_development/nci-60/default.htm.
Compounds with GIPRCNT values below 10 were considered active. Activity score was based on GIPRCNT using the following formula: […]
Score is 0 for GIPRCNT values of 100 or above, 50 for GIPRCNT values of 0, and 100 for GIPRCNT values of -100.
Consider `N#CC1=C(N)OC2=C(C(=O)CCC2)C1c1ccco1` (stereo not given), for which the growth was 101%. For `C=C1C(=O)O[C@H]2[C@H]1CC/C(COC(=O)NCCc1ccc(OC)cc1)=C\CC[C@@]1(C)O[C@@H]21`, the growth was 72.3%. Turning to `O=C1NC(Cc2c[nH]c3ccccc23)C(=O)N1Cc1ccc(Cl)cc1` (stereo not given), the growth is 95%. Then `NC(=O)NC(=O)/C=C/C(=O)OCCCl`, with 106%; and `CCCCCCCCCCCCCCCCCCOc1cccc(CCOP(=O)(O)OCC[N+](C)(C)C)c1`, with 91.1%.

As for `CCn1cc(C(=O)O)c(=O)c2cc(F)c(N3CCN(S(=O)(=O)c4ccc(OC)c(OC)c4)CC3)cc21`, the growth was 93.5%. As for `COc1ccccc1OCC(=O)Nc1sc2c(c1C(N)=O)CCC2`, the growth was 70%. Take `O=C(CC(O)c1ccncc1)c1ccccc1` (stereo not given): the growth is 88.3%. Regarding `Cn1cc(C=O)c2ccccc21`, the growth was 99.4%.

As for `NCCSC(c1ccccc1)(c1ccccc1)c1ccccc1`, the growth is 11.9%. Regarding `O=C(CNc1c(Cl)cccc1Cl)Nc1ccc(-c2nc3ccccc3s2)cc1`, the growth was 21.2%. Then `Nc1nc(-c2ccccc2)cs1`, with 102%; and `COc1ccc(C2=CC(c3ccc(Oc4ccnc5cc(Cl)ccc45)c(OC)c3)c3c(nc(OC)[nH]c3=O)N2)cc1` (stereo not given), with 74.6%; and `OC1CC2c3ccccc3C1c1ccccc12` (stereo not given), with 106%.

Take `CC(C)(C)c1ccc(S(=O)(=O)Oc2ccc3c4c(c(=O)oc3c2)CCCCC4)cc1`: the growth is -3.23% (active). Turning to `COc1ccc(-n2cnc3c(sc4ncc(Cl)cc43)c2=O)cc1`, the growth was 99.1%. For `CC(=O)n1cc([C@H]2CC[C@H](c3cn(C(C)=O)c4ccccc34)c3c2[nH]c2ccccc32)c2ccccc21`, the growth is 80%. For `COc1cc2nc(Cl)nc(NCCO)c2cc1OC`, the growth was 102%. For the compound `CC[C@]1(O)C[C@@H]2CN(Cc3c([nH]c4ccccc34)[C@@](C(=O)OC)(c3cc4c(cc3OC)N(C)[C@H]3[C@@](O)(C(=O)OC)[C@H](OC(C)=O)[C@]5(CC)[C@@H]6C[C@@H]6CN6CC[C@]43[C@@H]65)C2)C1`, the growth was 2.99% (active). For `Cc1cc2c(C(C)C)c(O)c(O)c(C=NCCCCCCC(=O)O)c2c(O)c1-c1c(C)cc2c(C(C)C)c(O)c(O)c(C=NCCCCCCC(=O)O)c2c1O`, the growth was 30.2%.

Regarding `Nc1nc(-c2cc3ccccc3o2)cc(=O)c(=O)[nH]1`, the growth was 90.4%. For the compound `Cc1nn(-c2ccc(Cl)cc2)c(=O)n1CCOc1ccccc1Cl`, the growth was 105%. With `COc1ccc([N+](=O)[O-])c(/C=C/C(=O)c2ccccn2)c1`, the growth is 90%. Regarding `O=[N+]([O-])c1c(S(=O)(=O)O)cc2cc(S(=O)(=O)O)ccc2c1[N+](=O)[O-]`, the growth was 100%. Turning to `Nc1ccccc1C#C/C=C\C#Cc1cccc(O)c1`, the growth was 34%.

Take `Cc1ccc(-c2csc3nc(C)c(CCCl)c(=O)n23)cc1`: the growth is 89.7%.

For `Cc1sc(N=Nc2ccc(N(C)C)cc2)[n+]([O-])c1C`, the growth is 99%.

For the compound `COC12CC(=O)C(C(C)=O)=C(O)C1(C)c1c(O)c(C)c(O)c(C(C)=O)c1O2` (stereo not given), the growth is 46.1%. Consider `Cc1cc(C(=O)O)c(N)c(C)n1`, for which the growth was 115%. Take `O=C(Nc1ccc(F)c(Cl)c1)c1n[nH]c(=O)c2ccccc12`: the growth was 90.9%. On to `CCCCCCCC/C=C\CCCCCCCCOc1ccccc1CCOP(=O)(O)OCC[N+](C)(C)C`, for which the growth was 69.5%. Then `O=C1CCCCN1CCCCC#Cc1ccccc1C#Cc1ccccn1`, with 98.2%; and `O=C(/C=C/CN1CCOCC1)Nc1cc2c(Nc3ccc(F)c(Cl)c3F)ncnc2cc1OCCOC(F)F`, with 50.4%. Consider `C=C1C(=O)O[C@H]2[C@H]1CC/C(COC(=O)NCc1cc(OC)cc(OC)c1)=C\CC[C@@]1(C)O[C@@H]21`, for which the growth was 84.9%. As for `NC(C(=O)O)C(O)c1ccc(OCc2ccccc2)c(OCc2ccccc2)c1` (stereo not given), the growth was 103%. The same measure for `Nc1c(C(=O)Nc2cccc(Cl)c2Cl)sc2nc3c(cc12)C(=O)CCC3`: 49.8%; for `N#Cc1c(NC(=O)c2ccc([N+](=O)[O-])o2)[n+]([O-])c2cc(F)c(F)cc2[n+]1[O-]`: 79.6%.

Turning to `O=C(Nc1ccc(Br)c(Cl)c1)c1cc(F)ccc1O`, the growth is -90.3% (active).

Turning to `COc1ccc(C2SCC(=O)N2NC(=O)c2ccc(NC(=O)c3ccccn3)cc2)cc1OC` (stereo not given), the growth was 102%. Consider `CCN1C(=O)N[C@H]2[C@@H]3NC(=O)c4ccc(Cl)n4[C@@H]3C[C@]21O`, for which the growth was -28.7% (active).
